The sample as a whole holds a higher share of hits than the screen did.
Integrin act MD: integrin-mediated muscular dystrophy alleviation activation | AID 624291 | hit rate 0.064% among 350,000 | alpha7betagal myoblasts, beta-gal FDG fluorescence, 48 h | Potency, µM (top dose mostly 38.3 µM), for the others: at the top dose activation, usual class: activators;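 note: potency is the fitted concentration of half-maximal effect; 100% = response of the positive control SU9516; nearly all actives have a fitted effect of over 60% in size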
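alpha7betagal+/- myoblasts (passage 13, 250/well) treated 48 h at 37C with compounds at 1:260 dilution of DMSO stock. Lysed, then beta-galactosidase activity read as FDG fluorescence (ex 480/em 540) after 30 min, with pre-read for autofluorescence.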
N370S GC mod: inhibitors or activators of N370S glucocerebrosidase for Gaucher disease. P04062. N370S GC spleen homogenate, 4MU-glucoside fluorescence. Potency, µM (doses to about 59.4 µM), for inactives: at the top dose activity change, negative = inhibition, actives largely listed as inhibitors. hit rate 0.092% among 330,000. AID 2101;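 note: potency is the fitted concentration of half-maximal effect; 0% = full enzyme activity and -100% = no enzyme basal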
Glioma ERSR ind: inducers of ER stress response in human glioma cells; Potency, µM, inactives show at the top dose activation, most hits filed as activators; U87-MG GRP78 promoter luciferase reporter, 16 h; hit rate 0.02% among 420,000; note: potency is the fitted concentration of half-maximal effect; series mostly up to about 76 µM; % of control where 0% means no effect; nearly all actives have a fitted effect of over 35% in size
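Stably transfected U87-MG glioma cells carrying a GRP78-based luciferase sensor; 16 h compound incubation. Luminescence end-point read 10 min after Bright-Glo addition at room temperature.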
ClpP mod: qHTS Assay for Activators of ClpP | Potency, µM (top dose mostly 57.5 µM), inactives show at the highest dose activity change, negative = active | AID 651965, 2013 | hit rate 1.9% among 340,000 | purified B. subtilis ClpP, FRET peptide cleavage, 20 min; active = well fitted falling curve with a large enough effect; inconclusive = small, poorly fitted or top-dose-only effect; inactive = no such curve, though single readings can be large or run the other way; note: potency is the fitted concentration of half-maximal effect; the source files actives as falling curves though it sought activators and does not explain the sign; nearly all actives have a fitted effect of over 65% in size
Target sequence (P80244 whole entry, looked up): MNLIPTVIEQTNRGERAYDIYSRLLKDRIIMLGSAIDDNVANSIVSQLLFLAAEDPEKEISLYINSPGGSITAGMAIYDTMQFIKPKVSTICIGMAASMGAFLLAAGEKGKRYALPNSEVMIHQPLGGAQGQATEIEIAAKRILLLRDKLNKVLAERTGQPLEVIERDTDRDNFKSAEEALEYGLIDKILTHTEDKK
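ClpP 10 microg/mL final, pH 8 Tris/KCl buffer with BSA, glycerol, Tween-20; compound pinned in; FRET-FV substrate; RT 20 min; Ex320/Em430; ΔFRET vs ADEP 5.8 microM, DMSO, no enzyme.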
CBFb RUNX1 block: CBF-beta/RUNX1 interaction disruption; AID 1477; Q01196+Q13951; 230,000 tested, under 10 active; Potency, µM (highest dose often 59.8 µM), for the others: top-dose activity, negative = inhibition, most hits filed as inhibitors; AlphaScreen CBFb-His/RUNX1-biotin binding, biochemical; note: % of control where 0% means no effect
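His-tagged CBF-beta and biotinylated RUNX1 (30 nM each) were premixed 20 min at room temperature, exposed to compound for 15 min, then given nickel-chelate and streptavidin AlphaScreen beads (50 ng each). After 90 min, AlphaScreen signal was read.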
Anesthetic bind: binds horse apoferritin like a general anesthetic; apoferritin/1-aminoanthracene competitive binding, fluorescence; AID 485281; hit rate 0.074% among 350,000; Potency, µM (titrated, usually from 77.5 µM), for inactives: at the top dose activity change, negative = displacement, actives largely listed as inhibitors; P02791; note: potency is the fitted concentration of half-maximal effect; % is set by controls: 0 for no effect and ±100 for the full control effect; nearly all actives have a fitted effect of over 20% in size
Target sequence (P02791 2-175 limits assumed): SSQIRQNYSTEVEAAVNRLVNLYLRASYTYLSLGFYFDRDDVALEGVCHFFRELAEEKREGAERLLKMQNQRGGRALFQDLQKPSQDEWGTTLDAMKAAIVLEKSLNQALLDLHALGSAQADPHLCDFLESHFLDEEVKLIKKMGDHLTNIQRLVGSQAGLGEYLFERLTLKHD
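Concentration-response curves derived by four-parameter Hill fitting of normalized fluorescence, where compounds displaced 1-AMA from 10 uM horse apoferritin following a brief 10 min room-temperature incubation; propofol titration acted as positive control.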
Active calls of the source: *; ? = inconclusive; . = not tested or not shown; ! = a repeat was not active. Unless noted, calls come from the whole dose curve; as a rule, active = well fitted curve in the direction sought with a large enough effect; inconclusive = small, poorly fitted or top-dose-only effect, or another doubt; inactive = no such curve, though single readings can be large; an effect the other way counts as inactive or inconclusive.

SMILES | Integrin act MD | N370S GC mod | Glioma ERSR ind | ClpP mod | CBFb RUNX1 block | Anesthetic bind
COc1ccc(CNc2nc3ccccc3c3nc(-c4ccccc4)nn23)cc1 | . | . | -1% | 28µM* | . | 42%
CCc1ccccc1N(C)C | . | . | 4% | 1% | . | .
Clc1ccc(Cl)c(OCc2cc(-c3ccccc3Cl)on2)c1 | 11% | 1% | -5% | 14µM* | 6% | -5%
Cc1[nH]c2ccccc2c1/C=N/n1cnnc1 | 0% | 9% | -8% | 0% | 3% | -5%
CCCn1cnc2cc(NCc3cccc(OC)c3)ccc21 | 2% | 25% | 6% | 28µM* | 2% | -24%
COC(=O)c1cc2c(ccn2-c2ccc(F)cc2)n1Cc1cccc(OC)c1 | -13% | 8% | -6% | 28µM* | 1% | 3%
Cc1cccc(NS(=O)(=O)c2ccc(C(C)(C)C)cc2)n1 | -1% | 1% | -1% | 4% | . | -8%
CCOC(=O)C1CCN(C(=O)c2cnn3c(C)cc(C)nc23)CC1 | 0% | -2% | -2% | 32µM* | -1% | -4%
C1=Nc2ccccc2/C1=C/c1ccccc1 | . | . | -2% | ? | . | .
Cc1c(C(=O)N2CC3CCC2C3)sc2ncnc(NCc3ccco3)c12 (stereo not drawn) | . | . | -3% | . | . | .
CN(C)c1ccc(C(I)C(I)c2ccnc3ccccc23)cc1 (stereo not drawn) | . | . | 1% | -14% | . | .
COc1cc2nc(N(C)C)c(CNCc3cccc4ccccc34)cc2c(OC)c1OC | . | . | -4% | . | . | .
CC(=O)N1CCN(c2nc3cc(C)ccc3cc2CN(C(=O)c2cccc3ccccc23)C2CC2)CC1 | . | . | -6% | . | . | .
C#CCOCCOCCOCCNc1nc(N2CCN(C(=O)CCCCCCCCCCNC(=O)[C@H]([C@@H](C)CC)n3cc(CCCCCN)nn3)CC2)nc(N2CCN(C(=O)CCCCCCCCCCNC(=O)[C@H](CCCCN)n3cc(CCCC(=O)O)nn3)CC2)n1 | -17% | ? | -9% | -21% | . | .
COc1ccc(-c2cn3c(n2)sc2cc(C(=O)NC4CCCCC4)ccc23)cc1 | . | . | -3% | ? | . | 0%
COc1cccc2c1cc1c(=O)n(CC(=O)NC3CC3)nc(C)n12 | . | . | -5% | ? | . | 7%
Nn1cnnc1SCC(=O)Nc1ccc(C2CCCCC2)cc1 | -21% | 13% | 6% | 1% | 2% | 7.1µM*
CCOc1ccc2[nH]c(=O)c(CN(CCO)C(=O)c3ccccc3F)cc2c1 | -6% | 0% | -1% | 32µM* | -2% | -4%
COc1ccc(-c2ccccc2)cc1NCc1ccc(OC)c(OC)c1 | -4% | 3% | -2% | 28µM* | -26% | 60%
O=C1CC(/C=C/c2ccco2)=Nc2ccccc2N1 | 4% | 5% | 1% | -4% | -24% | -19%
Oc1ccccc1C1NN=C(c2ccccc2)S1 (stereo not drawn) | 17% | -16% | -8% | 7.1µM* | . | -2%
Cc1cc(C)nc(Sc2ccc(/C=C(\C#N)C(N)=O)o2)n1 | -20% | ? | -2% | 28µM* | 7% | -1%
Cc1cccc(NS(=O)(=O)c2ccc(C3CCCCC3)cc2)c1 | -45% | ? | -15% | 2% | 7% | ?
Cc1cc(N2CCN(Cc3ccccc3)CC2)n2nc(C)c(-c3ccccc3)c2n1 | 24% | . | -6% | 32µM* | 4% | -7%
CCOc1ccc(S(=O)(=O)NCCC(=O)NCC(c2cccs2)N2CCOCC2)cc1 (stereo not drawn) | 2.2µM* | -1% | -3% | 15% | . | -6%
Cc1cccc(Oc2sc(C(=O)c3ccccc3)c(N)c2C#N)c1 | -1% | -1% | -5% | 14µM* | -1% | -16%

From PubChem BioAssay
